Source: PubChem BioAssay
NS1 inh – inhibitors of influenza NS1 protein function | Potency, µM (series often up to 46.1 µM), for inactives: top-dose activity, positive = more growth | actives 0.4% (n = 270,000) | AID 2326; calls by dose curve; also: actives are rising curves; nearly all actives have a fitted effect of over 50% in size
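A cell-based growth assay was used: compounds that relieve NS1-induced slow growth of budding yeast raise OD600. Assay medium was yeast nitrogen base with ammonium sulphate and -URA supplement, pH 6.0, with 2% galactose.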
Cruzain inh Det – cruzain (T. cruzi) inhibition with detergent; purified cruzain, Z-FR-AMC fluorescence, 0.01% Triton; actives 0.43% (n = 200,000); Potency, µM, inactives show max response, negative = inhibition, most hits filed as inhibitors; AID 1478;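 also: plate controls were neutral wells for no effect and buffer without enzyme for full effect; nearly all actives have a fitted effect of over 40% in size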
Target sequence (P25779 123-467 limits assumed): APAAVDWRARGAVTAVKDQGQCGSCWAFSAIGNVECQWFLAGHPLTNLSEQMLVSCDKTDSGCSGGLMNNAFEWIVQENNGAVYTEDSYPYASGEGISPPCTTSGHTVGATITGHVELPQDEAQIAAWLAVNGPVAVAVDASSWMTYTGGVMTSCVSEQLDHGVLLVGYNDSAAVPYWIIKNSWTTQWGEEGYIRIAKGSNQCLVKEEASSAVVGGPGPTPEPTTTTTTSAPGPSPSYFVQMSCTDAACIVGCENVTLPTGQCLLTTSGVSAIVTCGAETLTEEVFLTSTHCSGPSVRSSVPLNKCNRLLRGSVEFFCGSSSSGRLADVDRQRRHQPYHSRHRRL
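Sodium acetate buffer (100 mM, pH 5.5) containing 5 mM DTT and 0.01% Triton X-100 hosted 1.5 nM cruzain and test compound for 15 min at room temperature. Cleavage of 2 uM Z-FR-AMC was then tracked by fluorescence.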
Cruzain noTriton – cruzain (T. cruzi) inhibition without detergent | Potency, µM, for the others: max response, negative = inhibition, hits mostly inhibitors | P25779 | purified cruzain, Z-FR-AMC fluorescence, no detergent | actives 2.3% (n = 200,000) | AID 1476;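 also: plate controls were enzyme without inhibitor for no effect and buffer without enzyme for full effect; nearly all actives have a fitted effect of over 40% in size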
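Detergent-free condition (0.00005% Triton X-100) in acetate buffer pH 5.5 with DTT. 1.5 nM enzyme and compound were pre-mixed 15 min, then 2 uM Z-FR-AMC substrate added; reaction progress from fluorescence change between first and third reads (60 s).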
The depositor's hits bear a star; ? = inconclusive; · = no result given; ! = not confirmed by another sample. This is one part of a sample in which hits are shown more often than they occur. Unless noted, calls follow the shape of the dose curve; as a rule, active = well fitted curve in the direction sought with a large enough effect; inconclusive = small, poorly fitted or top-dose-only effect, or another doubt; inactive = no such curve, though single readings can be large; an effect the other way counts as inactive or inconclusive. Potency is read from the fitted curve at half-maximal effect.

SMILES | NS1 inh | Cruzain inh Det | Cruzain noTriton
Cc1ccc(-n2c3c(c(=O)[nH]c2=S)C(C(F)(F)F)(C(F)(F)F)NC(=O)N3)cc1 | -3% | 3% | 2%
COc1ccc(CN(CC(=O)NCC2CCCO2)C(=O)CNS(=O)(=O)c2ccccc2)cc1 (stereo not given) | 7% | · | ·
O=S(=O)(N=S(N1CCCCC1)N1CCCCC1)c1ccccc1 | -7% | 0% | 6%
COc1ccc(C(=O)n2nc(-c3cccnc3)nc2NCc2ccccc2)cc1OC | · | -3% | -3%
CCC(C)[C@H](NC(=O)NC1CC1)C(=O)O (stereo not given in full) | 1% | 5% | 8%
COc1ccc(/C=C(/NC(=O)c2ccccc2)C(=O)N/N=C/c2sccc2C)cc1 | 3% | -10% | ?
Cc1cc(C(F)(F)F)c(C#N)c(SCC(=O)Nc2nc3cc(Br)ccc3s2)n1 | 10% | -9% | 20µM*
Cc1ccc(-c2nnc(NCc3nc4ccccc4[nH]3)c3ccccc23)cc1S(=O)(=O)N1CCCCC1 | ? | -2% | 13µM*
O=C(COC(=O)CCc1nc2ccccc2c(=O)[nH]1)NCc1ccc(F)cc1 | -37% | · | ·
CC1CCC/C(=N/Nc2ccc([N+](=O)[O-])cc2[N+](=O)[O-])C1 (stereo not given) | 16% | -3% | -16%
CC1CCN(CC(C)CNC(=O)c2cc(-c3ccccn3)nc3ccccc23)CC1 (stereo not given) | -3% | 5% | 5%
COc1ccc(C2NC(=O)NC(C)=C2C(=O)OC2CCCC(C)C2)cc1 (stereo not given) | 20% | · | ·
CCCCCCCCNc1nc(Cl)nc(NCc2ccco2)n1 | -7% | -2% | 16µM*
CC1CCCC(NC(=O)c2ccc(COc3ccccc3)o2)C1C (stereo not given) | 11% | · | ·
COc1cccc(NC(=O)CC2SC(=Nc3ccccc3)NC2=O)c1 (stereo not given) | -3% | -5% | 5%
O=C(O)CN1C(=O)/C(=C\c2cc(Br)ccc2OCc2ccc([N+](=O)[O-])cc2)SC1=S | 22% | · | ·
O=C(Nc1ccc2c(c1)OCO2)C1Cc2ccccc2CN1S(=O)(=O)c1cccs1 (stereo not given) | -5% | -3% | 25µM*
O=C(NCc1ccco1)c1ccc2c(=O)n(-c3ccccc3)c(=O)n(Cc3cccc(F)c3)c2c1 | -12% | -6% | -6%
Cc1cc(C(=O)CSc2nnnn2-c2ccccc2)c(C)n1-c1ccc2c(c1)OCO2 | ? | -3% | 3.2µM*
Cc1cc(NC(=O)CCC(=O)N(c2ccccc2)C(C(=O)NC2CCCC2)c2ccccc2C)no1 (stereo not given) | 3% | · | ·
COc1ccc(NS(=O)(=O)c2ccc3nc(COc4ccc5ccccc5c4)[nH]c3c2)cc1 | 10% | 5% | ?
COc1ccc(C(=O)Nc2cc(Cl)cc(Cl)c2)c(OC)n1 | 2% | 2% | 13µM*
CCc1ccccc1N1CSC2=C(C#N)C(c3cc(OC)c(OC)cc3OC)CC(=O)N2C1 (stereo not given) | 10µM* | -10% | 18%
CC(C)[C@H](NC(=O)OC(C)(C)C)c1nnc(S(=O)(=O)Cc2c(F)cccc2Cl)o1 | -177% | 3.5µM* | 5µM*
Nc1ccc(N2CCCCC2)c(S(=O)(=O)Nc2ccccc2Cl)c1 | 7% | · | ·
SMILES | NS1 inh | Cruzain inh Det | Cruzain noTriton
Cc1ccccc1OCC(=O)NCC(c1ccco1)N1CCCCC1 (stereo not given) | 11% | · | ·
CCN(CC)C(=O)CSc1nnc(-c2cc(OC)cc(OC)c2)o1 | -8% | 3% | 3%
COc1ccccc1OCCNC(=O)c1ccc2c(c1)CCC2 | -22% | · | ·
Cc1cccc(-c2cccc(-c3cc(=O)oc4cc5c(cc34)OCO5)c2)c1 | · | -1% | 35µM*
CC(O)CNc1nc2ccccc2n1CC(=O)NCCc1ccc(Cl)cc1 (stereo not given) | -5% | 1% | -6%
O=C(Oc1ccc(C(=S)N2CCOCC2)cc1Br)c1ccccc1F | -8% | -4% | -14%
COc1ccccc1C(=O)NCC(=O)OC(C)C(=O)NC(=O)NC1CCCCC1 (stereo not given) | 3% | 8.9µM* | 10µM*
COc1ccc(Cn2c(SCc3ccccc3C)nc3cc(OC)c(OC)cc3c2=N)cc1 | -76% | 16µM* | ?
C/C=C/c1ccc(OCC(=O)O)c(OC)c1 | 5% | · | ·
NC(=S)NNC(=O)Nc1ccc(Cl)c(Cl)c1 | -36% | 3.2µM* | 2µM*
Cc1ccccc1OCC(=O)NCC(=O)OCC(=O)c1ccc([N+](=O)[O-])cc1 | -6% | · | ·
O=C(Cn1c(=O)n(CCc2c[nH]c3ccccc23)c(=O)c2cccnc21)Nc1ccccc1F | 20% | -2% | ?
O=C(NNC(=O)c1cc2cc3ccccc3nc2s1)c1ccc(F)cc1 | 17% | ? | 10µM*
COC(=O)c1c(C)oc2ccc(N(C(=O)c3ccncc3)S(=O)(=O)c3ccccc3)cc12 | 3% | 1% | ?
COc1ccc(Cl)cc1Nc1nc(-c2sc(NC(=O)CC(C)C)nc2C)cs1 | 0% | -2% | 20µM*
c1ccc(C2CC(c3ccccc3)n3c(nc4ccccc43)N2)cc1 (stereo not given) | 4% | 1% | 13µM*
Cc1cc(C)cc(OCc2ccc(C(=O)O)o2)c1 | -16% | 13% | -3%
CCc1ccc(S(=O)(=O)N(C(=O)Oc2ccccc2)c2ccc3oc(C)c(C(=O)OC)c3c2)cc1 | · | -2% | ?
COc1ccc(-n2cnnc2SC(C)c2nc3sc(C)c(C)c3c(=O)[nH]2)cc1 (stereo not given) | ? | 5% | -24%
CC1CCc2nc(NC(=O)c3ccc(S(=O)(=O)N4CCCc5ccccc54)cc3)sc2C1 (stereo not given) | 0% | -5% | 7.9µM*
CC/C=C\C/C=C\C/C=C\C/C=C\C/C=C\CCCC(=O)NCCO | · | 4% | -6%
CCOCCCNC(=O)CN1C(=O)COc2ccc(S(=O)(=O)N3CC(C)CC(C)C3)cc21 (stereo not given) | -8% | · | ·
COc1ccc(C(=O)N2CCN(S(=O)(=O)c3ccc(C)cc3C)CC2)cc1OC | -48% | 0% | ?
CN1CCN(C2=C(Cl)C(=O)N(c3cccc(Cl)c3)C2=O)CC1 | 8% | -26% | ?
O=C1N/C(=C/c2cccn2-c2ccccc2)C(=O)N1Cc1ccc(F)cc1 | 5% | -5% | 13µM*
SMILES | NS1 inh | Cruzain inh Det | Cruzain noTriton
CCn1c2ccccc2c2cc(N=C3SC(CC(=O)Nc4ccccc4OC)C(=O)N3CCOC)ccc21 (stereo not given) | ? | -4% | 0%
C=CCc1cccc([C@@H]2[C@@H](C)CC[C@H]3C(=O)N4[C@@H](c5cc(OC)c(OC)c(OC)c5)c5[nH]c6ccccc6c5C[C@H]4C(=O)N23)c1 | 22µM* | -1% | ?
Cn1nnnc1Sc1ncnc2scc(-c3ccc(F)cc3)c12 | -17% | 2% | -3%
COCCn1nnnc1C(c1cc2cc(C)ccc2[nH]c1=O)N1CCN(C2CCCCC2)CC1 (stereo not given) | 2% | 0% | -6%
COC(=O)c1ccc([C@H]2Nc3ccc(S(=O)(=O)Nc4ccc(F)cc4)cc3[C@H]3C=CC[C@H]32)cc1 | · | -16% | -15%
Cc1ccc(C)c(N2CCN(C(=O)Cc3ccc(-n4c(=O)[nH]c5ccsc5c4=O)cc3)CC2)c1 | · | -6% | 1%
COc1ccc(OCc2nc(-c3ccc(F)c(F)c3)cs2)cc1 | -2% | · | ·
COc1ccc(CNC(=O)CSc2nnnn2-c2ccccc2)cc1 | -5% | 2% | 6%
COc1ccccc1C(=O)NC(=Nc1nc2ccccc2o1)NC(=O)c1ccccc1OC | -4% | 4% | ?
COc1ccc(-c2ccc(C(=S)N3CCN(C(C)=O)CC3)o2)cc1 | -16% | -28% | 9%
Cc1ccc2nc(SCc3nnc(-c4ccccc4Br)o3)[nH]c2c1 | -9% | -30% | 20µM*
Cc1cc(C)cc(-n2nnc(C(=O)NCc3ccc4c(c3)OCO4)c2N)c1 | -26% | -6% | 8%
Cc1cccc(OCc2nnc(NC(=O)c3cccs3)s2)c1 | -13% | 3% | 13µM*
COc1ccc(N2C(=O)CC(S/C(N)=N/N=C(\C)c3cccs3)C2=O)cc1 (stereo not given) | -9% | -13% | 0%
CCOC(=O)CSc1nnc([C@H](Cc2ccccc2)NC(=O)OC(C)(C)C)o1 | -10% | -4% | -10%
